Results as given in PubChem BioAssay AID2685 (National Center for Advancing Translational Sciences (NCATS), 2010).
Out of some 320,000 compounds screened, about 2,100 (0.66%) were called active. Not shown: some 53% with an inconclusive outcome. Calls come from the whole dose curve; as a rule, active = well fitted inhibition curve with a large enough effect in the signal ratio, with a control signal flat (not every such curve was filed as active); inconclusive = small, poorly fitted or top-dose-only effect, or effect the other way, or a change in a side signal; inactive = flat fitted curve, though single readings scatter; the % refers to the signal ratio. For the sample, actives were picked, then their nearest neighbours and some compounds at random.

Assay: qHTS Assay for Lipid Storage Modulators in Drosophila S3 Cells;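 for cell number change: cells counted by Cell Tracker Red CMTPX staining in the red channel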; for lipid storage change, negative = inhibition: % is set by controls: 0 for no effect and ±100 for the full control effect
Details: BODIPY lipid droplet fluorescence, 18-24 h, cells fed with added oleic acid; cell number change: measured here: cell count max response; series mostly up to 46.1 µM; lipid storage change, negative = inhibition: at the top concentration
How it was run: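 Drosophila S3 cells got compounds at several concentrations plus oleic acid (400 uM solution). Laser-scanning cytometry with 488 nm excitation read lipid droplets at 500-530 nm and cells at 575-640 nm. Percent activity was relative to 20 uM Triacsin C.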
Potency is the fitted concentration of half-maximal effect.

Row | Compound | lipid storage change, negative = inhibition | cell number change [%] | outcome | Potency
1 | COc1ccc(OC)c(C2=NOC(C(=O)NCc3cccs3)C2)c1 (configuration not stated) | -0.872% (inactive) | 19.5 |  | 
2 | CC(C)C(=O)N=c1sc2cccc(F)c2n1C | 21.4% (inactive) | 19.6 |  | 
3 | CC(C)CCNC(=O)C1CCC(=O)N1CCc1ccccc1 (configuration not stated) | 1.46% (inactive) | 19.8 |  | 
4 | COc1ccc(N2CCN(C(=O)c3ccc(CNS(=O)(=O)c4cc(C)ccc4C)cc3)CC2)cc1 |  | -25.1 |  | 7.31 µM (active)
5 | COc1cccc(NC(=O)c2oc3ccc(S(=O)(=O)N4CCOCC4)cc3c2C)c1 | 5.07% (inactive) | 4.15 |  | 
6 | O=S1(=O)N=C(Oc2cccc3ccccc23)c2ccccc21 | -0.954% (inactive) | 3.24 |  | 
7 | COCCOC(=O)c1c(NC(=O)CN(C)c2ccccc2)sc(C(N)=O)c1C | -6.17% (inactive) |  |  | 
8 | Cc1ccc(Cl)cc1NC(=O)CNC(=O)N1CC(=O)Nc2ccccc21 | 3.66% (inactive) | -12.7 |  | 
9 | CC1(C)N=C(N)N=C(N)N1c1cccc(C(=O)O)c1 |  | 9.53 |  | 29.1 µM (active)
10 | COc1ccc(S(=O)(=O)N(CC(=O)Nc2cccnc2)c2ccccc2OC)cc1 |  |  | inactive | 
11 | COc1ccc(/C=C2/SC(=O)N(CCNC(=O)C3CCCN3C(=O)c3cccs3)C2=O)cc1 (configuration not stated) |  | -3.84 |  | 20.6 µM (active)
12 | COc1ccc(NC(=O)CSc2nc3scc(C)c3c(=O)[nH]2)cc1 | 19.3% (inactive) | 11.6 |  | 
13 | COc1ccc(N(C(=O)CNC(=O)c2cccs2)C(C(=O)NC2CCCC2)c2cccnc2)cc1 (configuration not stated) | -7.37% (inactive) | 3.7 |  | 
14 | C=CCNC(=O)NC(=O)COC(=O)/C(C#N)=C/c1cc(C)n(CC(C)C)c1C | -18% (inactive) | 19.6 |  | 
15 | COc1ccccc1CNc1ncc(-c2ccc(F)cc2)n1C | -18.1% (inactive) | -1.58 |  | 
16 | CCc1nn(CCCC(=O)N2CCN(c3cccc(C)c3C)CC2)c(=O)c2cc3occc3n12 |  |  | inactive | 
17 | CC12CCC(c3c(C(=O)O)nn(-c4ccc(F)cc4)c31)C2(C)C (configuration not stated) |  | -9.61 |  | 16.4 µM (active)
18 | Cc1cccc(NS(=O)(=O)c2cn(C)c(=O)n(C)c2=O)c1C | -26.7% (inactive) | 14.4 |  | 
19 | COC(=O)c1ccc(NC(=O)CN2CCCC2)cc1 | -7.98% (inactive) | -13.3 |  | 
20 | CCC(=O)N1CCN(c2ccccc2NC(=O)c2ccc(-c3cccc([N+](=O)[O-])c3)o2)CC1 | 18.4% (inactive) | 8.53 |  | 
21 | CCOc1ccc(NC(=O)Nc2cccc(C(=O)O)c2)cc1 | 5.5% (inactive) | 14.2 |  | 
22 | COc1ccc(NC2CCCN(C(=O)c3ccncc3)C2)cc1 (configuration not stated) |  | -9.17 | inactive | 
23 | CC(=O)Nc1nnc(S(=O)(=O)N2CCN(c3ccc([N+](=O)[O-])cc3Cl)CC2)s1 |  | -24.2 | inactive | 
24 | C/C(=N\O)C1CC(CC(=O)O)C1(C)C (configuration not stated) |  | 4.13 |  | 2.06 µM (active)

Row | Compound | lipid storage change, negative = inhibition | cell number change [%] | outcome | Potency
25 | O=C(Nc1nnc(S(=O)(=O)N2CCCCCC2)s1)c1cccc(Br)c1 | -11.2% (inactive) | 16.5 |  | 
26 | COc1ccc(OCC(NS(=O)(=O)c2ccc(-n3cnnn3)cc2)C(C)C)cc1 (configuration not stated) |  |  |  | 0.13 µM (active)
27 | Cc1c(CC(=O)N2CCC(C(N)=O)CC2)c(=O)oc2cc3c(cc12)CCC1(CCCCC1)O3 |  | -23.7 |  | 13 µM (active)
28 | O=C(COC(=O)/C=C/c1cccc(F)c1)Nc1ncccn1 |  | -0.367 | inactive | 
29 | CCCC(=O)CN1C(=O)C2(OCCO2)c2ccccc21 |  | -15.8 | inactive | 
30 | O=C(C(c1ccccc1)c1ccccc1)N1CCN(CC(O)COc2ccccc2)CC1 (configuration not stated) |  | -10.2 |  | 4.61 µM (active)
31 | O=C(CCN1CCc2ccccc2C1)Nc1ccc(F)c(F)c1 | 14.2% (inactive) |  |  | 
32 | CC(C)CCN(C(=S)Nc1cccc(C(F)(F)F)c1)C(C)c1ccccn1 (configuration not stated) |  | -20.3 |  | 32.6 µM (active)
33 | CC(Sc1nc(N2CCOCC2)nc(N2CCOCC2)n1)C(=O)Nc1ccccc1 (configuration not stated) | 0.66% (inactive) | -7.21 |  | 
34 | NC(=O)CNC(=O)c1cccc(Cl)c1 | -15.1% (inactive) | 1.9 |  | 
35 | COc1ccc(-n2c(/C=C(\C)O)nc(=O)c3c(C)cc(C)nc32)cc1 |  |  | inactive | 
36 | Cc1cc(C)n2nc(C(=O)OCC(=O)Nc3ccc(F)cc3F)nc2n1 | 6.42% (inactive) | 11.7 |  | 
37 | O=C(Nc1ccc(N2CCOCC2)cc1)C1CC1 | 11.2% (inactive) | 20.3 |  | 
38 | COc1cc2ccccc2cc1C(=O)NC(=S)Nc1cc(C(=O)O)ccc1C | -1.68% (inactive) | -26.2 |  | 
39 | COc1cc(CNC2CCCCCCC2)cc(Cl)c1OCC(N)=O |  | 6.3 | inactive | 
40 | COc1ccc(OCC(=O)NCCc2c[nH]c3ccccc23)cc1 |  | -0.0954 | inactive | 
41 | COc1ccc2nc(SCC(=O)NC3CCCCC3C)[nH]c2c1 (configuration not stated) |  | 1.48 |  | 29.1 µM (active)
42 | Cn1c(SCC(=O)NCc2ccco2)nnc1-c1ccc(S(=O)(=O)N2CCOCC2)cc1 |  | -9.46 |  | 5.8 µM (active)
43 | COc1ccc(N2C(=O)C3CCCN3C2=S)cc1 (configuration not stated) |  | 13 | inactive | 
44 | CCOC(=O)C1=NN(c2cccc(Cl)c2)C2=NC(C)=C(C(=O)OC)C(c3cccs3)N12 (configuration not stated) | -3.04% (inactive) | -18.3 |  | 
45 | Cc1cc(NC(=O)Nc2cccc([N+](=O)[O-])c2)no1 | 18.7% (inactive) |  |  | 
46 | CC(C)CC(NC(=O)c1ccccc1NC(=O)c1ccccc1)C(=O)O (configuration not stated) |  | -8.71 | inactive | 
47 | O=C(CSc1nc2ccc([N+](=O)[O-])cc2[nH]1)NC1CCCC1 | 4.94% (inactive) | 16 |  | 
